Experimental data from PubChem BioAssay AID1671190 (National Center for Advancing Translational Sciences (NCATS), 2021).
Screen size: about 580,000 compounds; about 6,100 (1.1%) were called active. Roughly 15% stayed inconclusive and do not appear here. The sample as a whole holds a higher share of actives than the screen did. Unmarked numbers belong to inactive results. Calls come from the whole dose curve; as a rule, active = well fitted inhibition curve with a large enough effect; inconclusive = small, poorly fitted or top-dose-only effect, or another doubt; inactive = no such curve, though single readings can be large or run the other way.

biological target: Polyunsaturated fatty acid lipoxygenase ALOX12 (Homo sapiens) (UniProt P18054); assay: Primary qHTS assay for inhibitors of human arachidonate 12S-lipoxygenase (ALOX12): Round 2; details: purified 12hLO, xylenol orange hydroperoxide absorbance; series mostly up to 108 µM; activity change, negative = inhibition: at the top concentration
Sequence (P18054 whole entry, looked up): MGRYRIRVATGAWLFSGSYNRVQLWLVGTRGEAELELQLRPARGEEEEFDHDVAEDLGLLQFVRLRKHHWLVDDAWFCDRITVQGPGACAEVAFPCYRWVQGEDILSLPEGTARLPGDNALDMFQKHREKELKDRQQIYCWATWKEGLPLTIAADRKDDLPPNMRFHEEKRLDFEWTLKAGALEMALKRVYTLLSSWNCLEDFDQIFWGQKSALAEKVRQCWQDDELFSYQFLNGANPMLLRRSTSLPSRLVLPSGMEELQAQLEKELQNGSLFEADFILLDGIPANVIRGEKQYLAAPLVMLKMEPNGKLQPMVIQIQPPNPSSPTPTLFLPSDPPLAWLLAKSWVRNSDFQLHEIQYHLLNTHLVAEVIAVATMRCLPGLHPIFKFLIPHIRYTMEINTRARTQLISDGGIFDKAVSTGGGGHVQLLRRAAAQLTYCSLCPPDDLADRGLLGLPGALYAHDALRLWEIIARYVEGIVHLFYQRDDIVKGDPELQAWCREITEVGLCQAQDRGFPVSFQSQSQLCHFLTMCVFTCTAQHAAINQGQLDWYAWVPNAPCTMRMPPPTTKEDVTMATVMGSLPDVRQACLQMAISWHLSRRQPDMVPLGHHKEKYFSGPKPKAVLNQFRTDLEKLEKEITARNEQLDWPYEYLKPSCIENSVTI
Description: Assay Provider: Theodore R. Holman Ph.D. University of California, Santa Cruz, California Human lipoxygenase 12hLO is a member of the closely related lipoxygenase family of enzymes which catalyze the site-specific oxidation of arachidonic acid to various hormone precursor molecules and as such is a candidate for drug development in a variety of disease areas, such as cancer and inflammation. Inhibition of 12hLO activity was screened by utilizing arachidonic acid as a substrate. The extent of hydroperoxide product formation was measured by a secondary chromogenic reaction in which xylenol orange (XO, Sigma-Aldrich, cat. number 39,818-7) reacts with the ferric ions produced from the reaction between the hydroperoxide and ferrous ions. The Fe (III)-XO complex is characterized with red-shifted absorbance at 560 nm. A purified preparation of human 12hLO was supplied by Dr. Holman laboratory, University of California, Santa Cruz.
PROTOCOL TABLE SEQUENCE No. (e.g., 1, 2, 3, etc.); […] (e.g., Cells, Incubation, Reagent, etc.); VALUE; DESCRIPTION 1; Enzyme; 3 uL; 150 nM 12hLO enzyme solution dispensed in 1536-well Greiner black, clear bottom plates. 2; Compound; 23 nL; compounds and controls were added. 3; Incubate; 15 min; room temperature. 4; Substrate; 1 uL; 40 uM arachidonic acid (final concentration). 5; Incubate; 30 min; room temperature. 6; Reagent; 4 uL; Fe-XO solution was added to each well. 7; Incubation; 30 min; room temperature 8; Detector; absorbance; Read 1 at 405 nm absorbance using ViewLux (Perkin-Elmer) CCD imager. 9; Detector; absorbance; Read 2 at 573 nm absorbance using ViewLux (Perkin-Elmer) CCD imager. NOTES (numbers refer to sequence above) 1; 150 nM 12hLO (final concentration) in buffer solution (25 mM Hepes, 0.01% Triton X-100, pH 7.0) was dispensed in columns 1, 2, 5-48. Column 1 is neutral (100% activity). Buffer only was dispensed in columns 3 and 4 as no enzyme negative controls. The plates were covered with metal lids with gas-exchange holes. 2; Compounds were pin transferred via a Kalypsys Pin Tool (Wako USA) in column 5-48. Control compound was transferred in column 2, titration of nordihydroguaiaretic acid (NDGA, Sigma-Aldrich, N5023) with top concentration of 20 mM in DMSO then 1:3 dilution in duplicate. Dilution factor of 23 nL into 4 uL final assay volume. 3; Covered assay plates were incubated for 15 min at room temperature. 4; Substrate was added to start the reaction; 40 uM arachidonic acid (Sigma-Aldrich, St. Louis, MO) was dispensed throughout the plate. 6; Chromogenic detection reagent solution (divalent iron/xylenol orange, Fe-XO) was added to each well: 200 uM xylenol orange, 300 uM ferrous ammonium sulfate prepared freshly in 50 mM sulfuric acid. 8, 9; Two absorbance readouts were obtained at 405 nm and at 573 nm using a ViewLux high-throughput CCD plate imager (Perkin-Elmer). The 573 to 405 (Read 2 / Read 1) absorbance ratio was used to compute reaction progress.
% is set by controls: 0 for no effect and ±100 for the full control effect; potency is the fitted concentration of half-maximal effect.

Structure (SMILES) | activity change, negative = inhibition | Potency
COc1ccc(-c2c(C)c3ccc(OCC(=O)OC(C)(C)C)cc3oc2=O)cc1OC | 16.1% | 
COc1cc2c(cc1O)NC(=O)CC2c1cn[nH]c1-c1cc(C)ccc1C (stereo not drawn) | 22.7% | 
CNC(=O)NC(=O)CSc1nnc(-c2ccc(F)cc2)n1CC1CCCO1 (stereo not drawn) | -1.78% | 
CC(C)c1ccc(S(=O)(=O)N2CCN(C(=O)c3ccc(N4CCCC4)c([N+](=O)[O-])c3)CC2)cc1 | 1.24% | 
CCc1cccc(NC(=O)Nc2cn(CC(C)C)c(=O)c3ccccc23)c1 | -24.1% | 
COC(=O)C1=C(C)N(C)C(C)=C(C(=O)OC)C1c1cccc(Br)c1 | 34.3% | 
CCc1ccc(NC2Nc3cc(C)nn3S2)cc1 (stereo not drawn) |  | 25.1 µM (active)
C=CCNC(=O)CSc1nc(-c2ccccc2)c(-c2ccccc2)o1 | 1.97% | 
Cn1cc(-c2cnc3n[nH]c(-c4ccccc4)c3n2)cn1 | 24.5% [at 176 µM] | 
O=C(Nc1ccc(Br)c2cccnc12)c1ccc(Cn2cc([N+](=O)[O-])cn2)o1 |  | 15.8 µM (active)
CCOC(=O)Cn1c(=O)n(-c2ccccc2OC)c2nc(-c3cccc(F)c3)nc(C(N)=O)c21 |  | 11.2 µM (active)
O=C(Nc1cccc2cccnc12)C1=C(c2ccccc2)S(=O)(=O)CCO1 | 23.8% | 
CCc1nnc(NC(=O)COc2ccc3c(C)cc(=O)oc3c2)s1 | 4.96% | 
CCOC(=O)C1(C(F)(F)F)N=C(c2ccc(OC)cc2)OC(N(C)C)=N1 (stereo not drawn) | 0.631% | 
Cc1ccccc1N1CCCN(Cc2ccccc2OCCO)CC1 | 29.5% | 
O=C(NCc1ccc(Cl)c(Cl)c1)C1CCN(c2ncnc3nc[nH]c23)CC1 | -1.44% | 
CCN(CC)S(=O)(=O)c1ccc(N2CCOCC2)c(NC(=O)CC2CCCC2)c1 | 27.8% | 
COc1ccc(Cn2c(CN(C)S(C)(=O)=O)n[nH]c2=O)cc1 | 68.5% | 
O=C1COc2ccc(C(=O)COC(=O)c3nn(Cc4ccccc4)c(=O)c4ccccc34)cc2N1 | -18.9% | 
CCC(C)NC(=S)Nc1ccc(C)cc1 (stereo not drawn) | -52.6% | 
CCC1(C)Cc2c(sc3nnn(CC(=O)Nc4ccc(Cl)cc4)c(=O)c23)CO1 (stereo not drawn) | 5.01% | 
O=C(Cc1ccccc1F)NC(c1ccc2c(c1)CCC2)c1cccs1 (stereo not drawn) | -26.6% | 
COc1cc(NS(=O)(=O)c2ccc(N/C=C(\C=O)c3nc4cc(Cl)ccc4o3)cc2)nc(OC)n1 |  | 22.4 µM (active)
CCN(CC)S(=O)(=O)c1ccc(NC(=O)CC2c3ccccc3C=CN2C(C)=O)cc1 (stereo not drawn) | -42.3% | 
Cc1[nH]n(C)c(=O)c1N=Nc1ccc(S(C)(=O)=O)cc1 |  | 6.31 µM (active)
COC(=O)c1sc2ncccc2c1-n1c(C)ccc1C | 3.01% | 
CCCOc1ccc(C2C(C(=O)c3ccc(C)o3)=C(O)C(=O)N2CCCn2ccnc2)cc1 (stereo not drawn) | -23.1% | 

Structure (SMILES) | activity change, negative = inhibition | Potency
CC(=O)Oc1ccc(N(C(C)=O)S(=O)(=O)c2ccc3ccccc3c2)cc1Br | 0% | 
Cc1ccc(-c2nc3ccccc3o2)cc1NC(=O)C1CC1 | -4.05% | 
CN(CC(=O)Nc1ccc(N2CCOCC2)cc1)CC(=O)Nc1ccccc1[N+](=O)[O-] | 1.25% | 
COc1ccc(C2Cn3cnc(-c4nc(-c5ccc(OC)cc5OC)no4)c3CO2)cc1 (stereo not drawn) | 0.752% | 
COc1ccc(CN2CCN(Cc3cccnc3)CC2)cc1OCc1ccccc1 |  | 0.708 µM (active)
Cc1nn(-c2ccc(C(C)C)cc2)c(C)c1[C@@H]1C=C[C@@H](NC(=O)Nc2ccccc2)C1 | 35% [at 176 µM] | 
O=C(NCCc1cccnc1)c1cccc(Cl)c1Cl | 5.55% | 
Cn1ccnc1CNCC1(COc2ccc(C(F)(F)F)cn2)C[C@@H](O)[C@@H](O)C1 (stereo partly drawn) | 41% | 
CCN1CN(Cc2ccccc2)CNC1=S | -19.3% | 
O=S(=O)(NCCc1nnc2ccc(SCc3ccc(Cl)cc3Cl)nn12)c1ccccc1 | -19.8% | 
COc1cccc(NC(=O)C2C(c3ccccc3)C2(Cl)Cl)c1 (stereo not drawn) |  | 35.5 µM (active)
CCn1c(SCC(=O)NC2CC2)nnc1-c1ccncc1 | 0% | 
N#Cc1ccc(-c2cccs2)nc1SCc1ccc(Br)cc1 | -27.6% | 
CC1(C)CC(=O)C/C(=N/NC(=O)c2ccc(NC(=O)C3CC3)cc2)C1 | -1.6% | 
CCCCNC(=O)C(C#N)c1nc2ccccc2nc1N1CCN(C(=O)OCC)CC1 (stereo not drawn) | -11.5% | 
COc1ccc(Nc2ccccc2)cc1 |  | 35.5 µM (active)
CCN1/C(=C\c2ccc3ccccc3[n+]2CC)Sc2cc(C)ccc21 |  | 35.5 µM (active)
CCOC(=O)/C(=C/c1ccc(Cl)s1)c1nccn1C | -9.62% | 
Cc1ccc(-n2ncc3c(NNC(=O)C4CCCCC4)ncnc32)cc1 | -0.144% | 
CCCCCCCCCOc1ccc(C(=O)c2ccccc2)cc1 | 19.7% | 
COc1ccc(Oc2c(C)oc3cc(OCC(=O)N4CCNC(=O)C4)ccc3c2=O)cc1 | -1.25% | 
CC(O)CNCCOc1cccc(Oc2ccccc2)c1 (stereo not drawn) | -17.6% | 
C=CCN(C)C(=O)[C@@H](C)C1CC[C@@]2(C)Cc3sc(NS(=O)(=O)c4ccc(Cl)cc4)nc3[C@@H](C)[C@@H]2[C@H]1O (stereo partly drawn) |  | 31.6 µM (active)
Cc1ccccc1S(=O)(=O)N1CCCC(CCC(=O)NCC2CCCCC2)C1 (stereo not drawn) | 16.3% | 
Cc1[nH]c2ccccc2c1/C=N/c1sc2c(c1C#N)CCC(C)C2 (stereo not drawn) |  | 22.4 µM (active)
CCc1ccc(N(Cc2cccs2)C(=O)c2ccccc2C)cc1 | 5.57% | 
